# PubChem BioAssay (Tox21)
# Unmarked numbers belong to inactive results. Results filed as inconclusive are left out. Entries that show only a call come without a potency. Activity calls are given as the source filed them. Unless noted, calls come from the whole dose curve.
# Tests used:
# [1] = Nuclear factor erythroid 2-related factor 2/antioxidant responsive element (Nrf2/ARE) small molecule agonists: luciferase reporter gene qHTS assay in human keratinocytes (AID 1919969); note: nearly all actives have a fitted effect of over 35% in size; note: potency is the fitted concentration of half-maximal effect
# [2] = biological target: Gonadotropin-releasing hormone receptor (Homo sapiens) (UniProt P30968); test: Human gonadotropin-releasing hormone receptor (GnRHR) small molecule agonists, calcium flux assay in GnRHR-HEK293 cells (AID 1920063); note: nearly all actives have a fitted effect of over 35% in size; note: potency is the fitted concentration of half-maximal effect
# In short: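 Cells: HEK293 stably expressing human GnRHR. Steps: overnight (18 h) culture, 1 h calcium dye loading at 37 C, compound addition, kinetic fluorescence read at 480/540 nm. Each compound tested at 15 concentrations in triplicate.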
# [3] = biological target: KiSS-1 receptor (Homo sapiens) (UniProt Q969F8); test: Human kisspeptin (KISS1R) small molecule agonists, calcium flux assay in KISS1R-HEK293 cells (AID 1920064; active = well fitted activation curve with a large enough effect in the repeat runs; note: potency is the fitted concentration of half-maximal effect)
# In short: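 Cells plated and incubated 18 h; dye added, 1 h at 37 C; compounds in DMSO pinned in; signal read at 480/540 nm every second for 3 min. Each compound tested at 15 concentrations in triplicate.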
# [4] = G protein-coupled receptor (GPCR) small molecule agonists, calcium flux assay: HEK293 wild type cell line counter screen (AID 1920065); note: potency is the fitted concentration of half-maximal effect
# In short: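 Counter-screen of the Tox21 10K library for non-specific calcium release: dye-loaded cells received compounds in DMSO and were monitored by kinetic fluorescence (480/540 nm, 3 min). Fifteen concentrations, run in triplicate.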
# [5] = p53 small molecule agonists, cell-based qHTS assay with human liver microsomes: qHTS cell viability counter screen (AID 1963579); note: nearly all actives have a fitted effect of over 45% in size
# In short: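 In this multiplexed counter screen, the reporter plates were subsequently treated with CellTiter-Glo so that cell viability, reflected by luminescence, could be recorded for p53RE-bla cells dosed 16 h with compounds under microsomal activation (HLM and NADPH).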
# [6] = p53 small molecule agonists, cell-based qHTS assay with rat liver microsomes: qHTS cell viability counter screen (AID 1963580); note: nearly all actives have a fitted effect of over 45% in size
# In short: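 HCT-116 p53RE-bla, 4,000 cells/well, 5 h pre-incubation; cpd + rat liver microsomes 0.5 mg/mL + NADPH 0.5 mg/mL (final); 16 h, 37 C; CellTiter-Glo, 30 min RT; luminescence.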
# [7] = p53 small molecule agonists, cell-based qHTS assay: qHTS cell viability counter screen (AID 1963581); note: nearly all actives have a fitted effect of over 45% in size
# In short: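 Cells: HCT-116 with p53 response element-driven beta-lactamase. Treatment: 16 h, 37 C, compounds in DMSO. Read: CellTiter-Glo luminescence after 30 min RT.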
# [8] = biological target: 5-hydroxytryptamine receptor 2A (Homo sapiens) (UniProt P28223); test: 5-hydroxytryptamine receptor 2A (HTR2A) small molecule antagonists, cell-based qHTS assay (AID 1963586); note: nearly all actives have a fitted effect of over 45% in size
# In short: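 Antagonist-mode intracellular calcium assay: DOI (4 nM) added after 5 min compound pre-incubation at room temperature to dye-loaded HTR2A-CHO cells. Fluorescence followed for 3 min, sampled every second.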
# [9] = biological target: 5-hydroxytryptamine receptor 2A (Homo sapiens) (UniProt P28223); test: 5-hydroxytryptamine receptor 2A (HTR2A) small molecule agonists, cell-based qHTS assay (AID 1963587); note: nearly all actives have a fitted effect of over 30% in size; note: potency is the fitted concentration of half-maximal effect
# In short: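 Kinetic calcium-flux fluorescence (2 min, 1 sec intervals) after compound addition in agonist mode. HTR2A-CHO cells were cultured 18 h, then dye-loaded 1 h at 37 C.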
# [10] = biological target: Muscarinic acetylcholine receptor M1 (Homo sapiens) (UniProt P11229); test: Cholinergic receptor muscarinic 1 (CHRM1) small molecule antagonists, cell-based qHTS assay (AID 1963588); note: nearly all actives have a fitted effect of over 40% in size
# In short: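 CHRM1-CHO calcium-flux assay, antagonist mode. Cells were seeded 18 h, dye-loaded 1 h at 37 C and given compound for 5 min at RT, then acetylcholine was added at 50nM. FDSS fluorescence was read 3 min; 15 concentrations, three runs.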
# [11] = biological target: Muscarinic acetylcholine receptor M1 (Homo sapiens) (UniProt P11229); test: Cholinergic receptor muscarinic 1 (CHRM1) small molecule agonists, cell-based qHTS assay (AID 1963589); note: nearly all actives have a fitted effect of over 35% in size; note: potency is the fitted concentration of half-maximal effect
# In short: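 Agonist-mode qHTS in CHO cells stably carrying human muscarinic M1. Intracellular calcium is tracked by fluorescence every second after compound transfer; each compound runs at 15 concentrations in three independent runs.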
# [12] = cAMP Responsive Elements (CRE) small molecule agonists, cell-based qHTS assay (AID 1963590)
# In short: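 Agonist mode qHTS in CRE-bla HEK 293T cells: compounds dosed from DMSO for 3 h at 37 C/5% CO2, followed by LiveBLAzer B/G FRET substrate for 2 h at room temperature.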
# [13] = cAMP Responsive Elements (CRE) small molecule antagonists, cell-based qHTS assay (AID 1963591; active = well fitted inhibition curve with a large enough effect in the signal ratio in the repeat runs, not every such curve was filed as active; the % refers to the signal ratio)
# In short: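 Antagonist mode: test compounds are co-incubated with the adenylyl cyclase activator NKH477 (0.25 uM final) on CRE-bla HEK293T cells for 3 h at 37 °C, followed by LiveBLAzer substrate loading.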
# [14] = biological target: Beta-2 adrenergic receptor (Homo sapiens) (UniProt P07550); test: Adrenergic beta2 receptor (ADRB2) small molecule antagonists, cell-based qHTS assay (AID 1963592); note: series mostly up to about 92 µM; nearly all actives have a fitted effect of over 50% in size
# In short: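 Cells (CHO, stable ADRB2 overexpression) incubated 18-20hr at 37C; compounds added from DMSO; agonist mix (1nM isoproterenol, 100uM IBMX, 25uM Ro-20-1724) added; 0.5hr RT; d2-cAMP and anti-cAMP-cryptate added; 1hr RT; 665/615 nm read.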
# [15] = biological target: D(2) dopamine receptor (Homo sapiens) (UniProt P14416); test: Dopamine D2 receptor (DRD2) small molecule agonists, cell-based qHTS assay (AID 1963594); note: nearly all actives have a fitted effect of over 35% in size
# In short: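 cAMP accumulation in DRD2-HEK293 cells measured by HTRF after 1 h detection; compounds added 10 min before NKH477 (200nM […]) forskolin-analogue stimulation, 30 min at room temperature, with Ro20-1724 present at 0.1 mM final.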
# [16] = biological target: D(2) dopamine receptor (Homo sapiens) (UniProt P14416); test: Dopamine D2 receptor (DRD2) small molecule antagonists, cell-based qHTS assay (AID 1963595; active = well fitted inhibition curve with a large enough effect in the signal ratio in the repeat runs, with a control signal flat; the % refers to the signal ratio)
# In short: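 In this cell-based antagonist screen, compounds act for 10 min at room temperature before a 30 min challenge with 12 nM quinpirole and 200 nM NKH477. cAMP is quantified by HTRF competition in DRD2-HEK293 cells containing 0.1 mM Ro20-1724.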
# [17] = p53 small molecule agonists, cell-based qHTS assay with rat liver microsomes (AID 1963578)
# In short: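 With rat liver microsomes and NADPH present (0.5 mg/mL final each), p53RE-bla cells are treated with compound for 16 h at 37 C. LiveBLAzer detection mixture is then applied for 2 h at room temperature in the dark.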
# [18] = p53 small molecule agonists, cell-based qHTS assay (AID 1963582; active = well fitted activation curve with a large enough effect in the signal ratio in the repeat runs, not every such curve was filed as active; the % refers to the signal ratio)
# In short: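 Quantitative HTS in p53RE-bla cells: after a 5 h settling period, compounds delivered in DMSO were left on cells for 16 h at 37 C, and reporter induction was measured as fluorescence following 2 h substrate loading.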
# [19] = biological target: Beta-2 adrenergic receptor (Homo sapiens) (UniProt P07550); test: Adrenergic beta2 receptor (ADRB2) small molecule agonists, cell-based qHTS assay (AID 1963593);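 note: CHO cells stably overexpressing human ADRB2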
# In short: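 CHO cells stably over-expressing ADRB2 were plated overnight at 37C, then dosed with compounds plus a stimulation mix containing 100uM IBMX and 25uM Ro-20-1724 for 0.5hr at room temperature. cAMP was measured by HTRF competition, 1hr.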
# [20] = p53 small molecule agonists, cell-based qHTS assay with human liver microsomes (AID 1963577);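 note: p53 response element beta-lactamase reporter cells with liver microsomes plus NADPH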
# In short: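 16 h, 37 C exposure of p53RE-bla cells to compounds with human liver microsomes and NADPH (0.5 mg/mL final each); detection via LiveBLAzer mixture, 2 h dark at room temperature.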
# Beta-2 adrenergic receptor (Homo sapiens), sequence (P07550 whole entry, looked up): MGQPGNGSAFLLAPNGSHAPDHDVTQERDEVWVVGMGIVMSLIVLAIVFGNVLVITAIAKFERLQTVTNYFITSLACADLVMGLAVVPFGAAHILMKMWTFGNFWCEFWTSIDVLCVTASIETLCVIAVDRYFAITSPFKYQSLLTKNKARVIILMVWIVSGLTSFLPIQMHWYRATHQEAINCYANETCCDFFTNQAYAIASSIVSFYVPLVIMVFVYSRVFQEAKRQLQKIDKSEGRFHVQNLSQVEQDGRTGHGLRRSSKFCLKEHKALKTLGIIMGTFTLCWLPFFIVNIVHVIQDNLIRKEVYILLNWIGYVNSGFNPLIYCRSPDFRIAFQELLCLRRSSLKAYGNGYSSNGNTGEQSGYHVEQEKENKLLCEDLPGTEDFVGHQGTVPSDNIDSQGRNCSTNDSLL
# Muscarinic acetylcholine receptor M1 (Homo sapiens), sequence (P11229 whole entry, looked up): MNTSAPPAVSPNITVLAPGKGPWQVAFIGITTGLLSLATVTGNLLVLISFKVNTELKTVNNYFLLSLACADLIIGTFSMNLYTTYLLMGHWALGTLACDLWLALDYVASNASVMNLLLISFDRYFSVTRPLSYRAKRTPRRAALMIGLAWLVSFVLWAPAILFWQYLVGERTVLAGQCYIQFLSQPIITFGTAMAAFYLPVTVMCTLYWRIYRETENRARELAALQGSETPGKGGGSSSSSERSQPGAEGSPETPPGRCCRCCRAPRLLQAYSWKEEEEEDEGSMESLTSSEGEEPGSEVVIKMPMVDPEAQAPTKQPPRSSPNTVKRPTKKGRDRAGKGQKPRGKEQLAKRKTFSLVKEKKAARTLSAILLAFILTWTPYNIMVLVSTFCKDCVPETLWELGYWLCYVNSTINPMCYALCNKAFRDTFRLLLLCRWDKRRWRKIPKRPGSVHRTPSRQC
# KiSS-1 receptor (Homo sapiens), sequence (Q969F8 whole entry, looked up): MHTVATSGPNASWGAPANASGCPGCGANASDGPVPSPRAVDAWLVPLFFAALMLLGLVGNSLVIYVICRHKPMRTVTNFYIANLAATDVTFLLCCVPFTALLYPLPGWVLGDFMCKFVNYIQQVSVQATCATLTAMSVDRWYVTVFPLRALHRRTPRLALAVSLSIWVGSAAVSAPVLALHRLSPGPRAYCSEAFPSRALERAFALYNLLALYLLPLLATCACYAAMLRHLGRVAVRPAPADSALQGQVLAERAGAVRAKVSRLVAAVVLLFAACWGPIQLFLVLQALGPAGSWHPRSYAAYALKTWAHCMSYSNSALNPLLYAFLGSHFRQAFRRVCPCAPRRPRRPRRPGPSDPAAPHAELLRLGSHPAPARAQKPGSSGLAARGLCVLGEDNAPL
# D(2) dopamine receptor (Homo sapiens), sequence (P14416 whole entry, looked up): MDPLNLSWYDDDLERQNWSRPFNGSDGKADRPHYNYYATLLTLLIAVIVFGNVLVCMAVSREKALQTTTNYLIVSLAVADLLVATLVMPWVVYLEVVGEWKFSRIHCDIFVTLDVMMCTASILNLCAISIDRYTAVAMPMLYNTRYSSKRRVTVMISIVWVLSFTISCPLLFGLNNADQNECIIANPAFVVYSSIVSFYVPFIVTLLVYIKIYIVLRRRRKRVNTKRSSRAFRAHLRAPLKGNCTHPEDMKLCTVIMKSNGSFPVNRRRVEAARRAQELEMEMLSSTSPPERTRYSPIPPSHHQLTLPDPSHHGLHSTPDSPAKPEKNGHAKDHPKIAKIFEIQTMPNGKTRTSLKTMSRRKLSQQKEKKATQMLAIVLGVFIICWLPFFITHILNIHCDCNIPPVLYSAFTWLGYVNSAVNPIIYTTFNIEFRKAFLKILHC
# 5-hydroxytryptamine receptor 2A (Homo sapiens), sequence (P28223 whole entry, looked up): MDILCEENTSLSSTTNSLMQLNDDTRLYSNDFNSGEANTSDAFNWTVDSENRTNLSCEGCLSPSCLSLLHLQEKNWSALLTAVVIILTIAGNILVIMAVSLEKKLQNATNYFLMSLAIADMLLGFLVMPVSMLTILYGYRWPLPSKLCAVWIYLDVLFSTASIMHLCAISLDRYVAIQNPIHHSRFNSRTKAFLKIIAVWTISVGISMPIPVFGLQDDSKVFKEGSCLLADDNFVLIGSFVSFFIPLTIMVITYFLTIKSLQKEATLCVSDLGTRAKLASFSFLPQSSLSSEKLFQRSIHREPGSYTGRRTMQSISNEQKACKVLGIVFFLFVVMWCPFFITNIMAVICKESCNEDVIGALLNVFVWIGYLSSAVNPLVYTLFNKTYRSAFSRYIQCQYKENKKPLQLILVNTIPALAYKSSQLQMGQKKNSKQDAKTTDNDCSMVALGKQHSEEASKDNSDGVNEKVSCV
# Gonadotropin-releasing hormone receptor (Homo sapiens), sequence (P30968 whole entry, looked up): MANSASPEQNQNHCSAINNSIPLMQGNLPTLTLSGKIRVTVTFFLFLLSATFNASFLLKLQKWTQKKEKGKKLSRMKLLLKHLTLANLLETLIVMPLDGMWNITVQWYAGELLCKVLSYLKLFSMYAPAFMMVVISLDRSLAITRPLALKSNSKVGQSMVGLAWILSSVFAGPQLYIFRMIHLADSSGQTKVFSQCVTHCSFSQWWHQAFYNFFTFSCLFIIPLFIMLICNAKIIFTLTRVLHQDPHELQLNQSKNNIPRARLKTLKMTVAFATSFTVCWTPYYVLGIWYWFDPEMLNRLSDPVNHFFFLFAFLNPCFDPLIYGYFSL
structure (smiles),measurement,setting,value
CC(O)C1CCCCC1 (configuration not stated),Potency,[1],inactive
same,Potency,[2],inactive
same,Potency,[3],inactive
same,Potency,[4],inactive
same,Potency,[5],inactive
same,Potency,[6],inactive
same,Potency,[7],inactive
same,Potency,[8],inactive
same,Potency,[9],inactive
same,Potency,[10],inactive
same,Potency,[11],inactive
same,Potency,[12],inactive
same,Potency,[13],inactive
same,Potency,[14],inactive
same,Potency,[15],inactive
same,Potency,[16],inactive
C[C@@H](O)[C@H]1C(=O)N2C(C(=O)O)=C(S[C@@H]3CN[C@H](CNS(N)(=O)=O)C3)[C@H](C)[C@H]12,Potency,[1],inactive
same,Potency,[2],inactive
same,Potency,[3],inactive
same,Potency,[4],inactive
same,Potency,[5],inactive
same,Potency,[6],inactive
same,Potency,[7],inactive
same,Potency,[8],inactive
same,Potency,[9],inactive
same,Potency,[10],inactive
same,Potency,[11],inactive
same,Potency,[15],inactive
same,Potency,[16],inactive
Cc1onc(-c2c(Cl)cccc2Cl)c1C(=O)Cl,Potency,[1],inactive
same,Potency,[2],inactive
same,Potency,[3],inactive
same,Potency,[17],inactive
same,Potency,[5],inactive
same,Potency,[6],inactive
same,Potency,[7],inactive
same,Potency,[18],inactive
same,Potency,[9],inactive
same,Potency,[10],inactive
same,Potency,[11],inactive
same,Potency,[13],inactive
same,Potency,[14],inactive
same,Potency,[19],inactive
same,Potency,[15],inactive
same,Potency,[16],inactive
CN1CCN(c2cc3c(nn2)Oc2ccccc2N3C)CC1,"activity, positive = activation",[1],17.2% [at 19 µM]
same,activity change,[2],"-0.362% [at 11.8 µM, active compounds read high]"
same,activation,[3],-0.078% [at 15.8 µM]
same,activation,[20],-1.74% [at 13.5 µM]
same,"activity change, negative = cytotoxicity",[5],-6.1% [at 13.5 µM]
same,"activity change, negative = cytotoxicity",[6],0.69% [at 13.5 µM]
same,activation,[18],6.54% [at 13.5 µM]
same,activation,[9],-12.8% [at 15.9 µM]
same,"activity, negative = inhibition",[10],-12.9% [at 12.6 µM]
same,activation,[11],3.18% [at 15.8 µM]
same,activation,[12],1.47% [at 19 µM]
same,"activity change, negative = inhibition",[13],0.639% [at 18.9 µM]
same,"activity change, negative = inhibition",[14],3.6% [at 19 µM]
same,activation,[19],4.93% [at 19 µM]
same,activation,[15],11.1% [at 19 µM]
same,"activity change, negative = inhibition",[16],-3.28% [at 18.9 µM]
C[n+]1c2cc(N)ccc2cc2ccc(N)cc21 (tested in a mixture with another compound),Potency,[1],6.68 µM (active)
same,Potency,[2],16.9 µM (active)
same,Potency,[3],21.3 µM (active)
same,Potency,[4],16.9 µM (active)
same,Potency,[5],inactive
same,Potency,[8],inactive
same,Potency,[9],19 µM (active)
same,Potency,[10],inactive
same,Potency,[11],19 µM (active)
O=[N+]([O-])c1ccc(O)cc1C(F)(F)F,Potency,[1],68.6 µM (active)
same,Potency,[2],inactive
same,Potency,[3],inactive
same,Potency,[17],inactive
same,Potency,[6],inactive
same,Potency,[7],inactive
same,Potency,[8],inactive
same,Potency,[9],inactive
same,Potency,[10],inactive
same,Potency,[11],inactive
same,Potency,[14],inactive
same,Potency,[15],inactive
same,Potency,[16],inactive
CSc1ccc(/C=C2/C(C)=C(CC(=O)O)c3cc(F)ccc32)cc1,Potency,[1],inactive
same,Potency,[2],inactive
same,Potency,[3],inactive
same,Potency,[20],inactive
same,Potency,[17],inactive
same,Potency,[5],inactive
same,Potency,[6],inactive
same,Potency,[14],inactive
same,Potency,[15],inactive
same,Potency,[16],inactive
CO/N=C(/C(=O)N[C@@H]1C(=O)N2C(C(=O)OCOC(=O)C(C)(C)C)=C(C)CS[C@H]12)c1csc(N)n1,Potency,[1],inactive
same,Potency,[2],inactive
same,Potency,[3],inactive
same,Potency,[17],inactive
same,Potency,[5],inactive
same,Potency,[6],inactive
same,Potency,[7],inactive
same,Potency,[18],inactive
same,Potency,[8],inactive
same,Potency,[10],inactive
same,Potency,[11],inactive
same,Potency,[14],inactive
same,Potency,[15],inactive
same,Potency,[16],inactive
